MEP2 TOR yeast: yeast TOR pathway MEP2-GFP modulation; hit rate 0.51% among 330,000; S. cerevisiae MEP2-GFP strain, flow cytometry GFP, 3 h; 100% = DMSO control level; GFP response vs DMSO, % at 10 µM;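 active means GFP response versus DMSO above a set limit, roughly screen mean plus 3 SD, cut at about 180% in these data; inconclusive means fewer than 70 cells counted for a yeast strain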;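 further: median GFP fluorescence of the barcode-gated MEP2-GFP cells per well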
LAP4-GFP MLPCN: alters LAP4-GFP fluorescence in TOR pathway yeast screen. S. cerevisiae LAP4-GFP multiplex, flow cytometry GFP, 3 h; median GFP as percent of DMSO wells. AID 2023. GFP response vs DMSO, % at 10 µM. hit rate 0.34% among 320,000;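 active means GFP response vs DMSO above a set limit, about the screen mean plus 3 SD, cut at about 150% in these data; inconclusive means under 70 cell events counted for the yeast strain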
CIT2 TOR yeast: alters CIT2-GFP fluorescence in TOR pathway yeast screen; S. cerevisiae CIT2-GFP strain, flow cytometry, 3 h; 100 means same as DMSO wells; GFP response vs DMSO, % at 10 µM; hit rate 0.065% among 320,000; AID 2029;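 active means GFP response relative to DMSO above a set limit, near the screen mean plus 3 SD, cut at about 150% in these data; inconclusive means Fewer than 70 cells measured for a yeast strain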;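 further: ratio of well median GFP fluorescence to mean of DMSO wells on the plate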
AGP1-GFP MLPCN: yeast TOR pathway AGP1-GFP modulation; S. cerevisiae AGP1-GFP multiplex flow cytometry, 3 h; GFP as percent of DMSO wells; GFP response vs DMSO, % at 10 µM; hit rate 0.02% among 320,000; AID 2066;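 active means GFP response relative to DMSO above a set limit, near screen average plus 3 SD, cut at about 150% in these data; inconclusive means fewer than 70 cells counted for the yeast strain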;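 further: median GFP channel fluorescence of the gated AGP1 strain per well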
RPL19A TOR yeast: alters RPL19A-GFP fluorescence in TOR pathway yeast screen | AID 2025 | S. cerevisiae RPL19A-GFP strain, flow cytometry, 3 h; stronger effect = lower value | hit rate 0.3% among 330,000 | percent response vs DMSO, % at 10 µM;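 active means percent response vs DMSO below 50%; inconclusive means fewer than 70 events counted for the yeast strain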;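 further: median channel GFP fluorescence of the barcoded RPL19A-GFP strain; ratio of sample median GFP to plate DMSO average so 100% = DMSO; lower means less RPL19A-GFP as with rapamycin TOR inhibition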
* hit, by the source's call; i = inactive; ? = inconclusive; . = no result given; + = active, no number; [ ] = remark or other dose. A selection: hits, their analogues and other compounds. The true share with any hit is near 0.93%.

SMILES	MEP2 TOR yeast	LAP4-GFP MLPCN	CIT2 TOR yeast	AGP1-GFP MLPCN	RPL19A TOR yeast
CCn1c(CSc2nnc(-c3ccncc3)n2C)nc2cc(C(=O)O)ccc21	102	109	92	101	98
CS(=O)(=O)Nc1ccc(C(=O)N2CC(=O)Nc3ccccc32)cc1	103	99	106	105	99
COc1ccc(OCCCC(=O)Nc2nc(-c3ccccn3)cs2)cc1	100	108	101	99	97
O=C(Nc1ccccc1Cl)NC1(C(=O)N2CCCC2)CCCCC1	377*[may fluoresce violet]	106	?	?	32*[may fluoresce violet]
CCN(c1ccc(OC)cc1)S(=O)(=O)c1ccc(-c2ccc(=O)[nH]n2)o1	92	91	99	99	96
Cc1ccn2c(NC3CCCCC3)c(-c3cccc(-c4cccc(Cl)c4)c3)nc2c1	96	152*	73	84	85
Cc1cccc(C(=O)N2N=C(c3ccc(NS(C)(=O)=O)cc3)CC2c2cccs2)c1 (stereo not given)	352*[may fluoresce violet]	63	?	?	35*[may fluoresce violet]
C=CCN(Cc1ccco1)S(=O)(=O)c1ccc(Cl)cc1	111	102	156*[may fluoresce green]	116	89
COc1ccc(NC(=S)N2CCC(c3ccccc3)C2)cc1 (stereo not given)	249*	132	121	117	104
O=C(Nc1ccccc1Cl)NC1(C(=O)N2CCCCC2)CCCCC1	101	99	105	105	100
O=C1c2cccc3c(N4CCCCC4)ccc(c23)C(=O)N1c1ccccn1	108	105	101	96	102
Cc1nn(C)c(C)c1CN(Cc1nc(CCC(C)C)no1)C(C)C	90	99	98	94	95
COc1ccc(C2=CC3=C(Br)C(=O)C(C)(OC(=O)c4ccco4)C(=O)C3=CO2)cc1 (stereo not given)	104	106	?	11	46*[may fluoresce violet]
CC1(C)CCC[C@]2(C)[C@H]3CC(=O)O[C@]3(C)CC[C@@H]12	113	92	96	97	106
O=C1C2C(C(=O)N1/N=C/c1cc(Br)cc([N+](=O)[O-])c1O)C1C=CC2C12CC2 (stereo not given)	193*[may fluoresce violet]	120	?	.	50
CC(C)N1CCc2c(sc(NC(=S)NC(=O)c3ccccc3)c2C#N)C1	122	99	117	101	104
CCN(CC)c1ccc(NC(=O)c2ccccc2)cc1S(=O)(=O)Nc1ccccc1OC	101	105	98	96	100
COc1ccc(NS(=O)(=O)c2cccc(NC(=O)c3ccc(S(=O)(=O)N4CCCCCC4)cc3)c2)cc1	100	96	98	100	99
CCc1nc(C(N)=O)c2[nH]c(=O)n(-c3ccc(OC)cc3OC)c2n1	339*[may fluoresce violet]	114	?	?	43*[may fluoresce violet]
COc1ccc(C(=O)/C(=C/O)N=Nc2ccc(F)cc2)cc1	99	172*	77	96	94
CC(C)N(Cc1ccccc1)C(=O)COC(=O)/C=C/c1cnc2ccccc2n1	105	105	99	95	106
CCOc1ccc(C(=O)NC2CC(=O)N(c3ccc4c(c3)OCCO4)C2)cc1 (stereo not given)	98	122	96	109	100
CC(=O)Oc1ccc2c(=O)c(/C=N/c3cc(=O)[nH]c(=S)[nH]3)coc2c1	903*[may fluoresce violet]	106	?	28	46*[may fluoresce violet]
COC(=O)C1=C(N)Oc2cc(C)n(CC3CCCO3)c(=O)c2C1c1ccccc1OC (stereo not given)	247*[may fluoresce violet]	61	?	?	68
C=CCOc1ccc(C2OC34CCCCC3C(C#N)(C#N)C2(C#N)C(=N)O4)cc1 (stereo not given)	568*[may fluoresce violet]	120	?	.	35*[may fluoresce violet]
SMILES	MEP2 TOR yeast	LAP4-GFP MLPCN	CIT2 TOR yeast	AGP1-GFP MLPCN	RPL19A TOR yeast
Clc1ccc(SCc2cc(-c3ccccc3)on2)cc1	218*[may fluoresce violet]	83	?	?	53
O=C1CC(c2ccccc2)c2cc(O)ccc2O1 (stereo not given)	103	101	108	101	104
Cc1[nH][nH]c(=O)c1C(c1ccccc1[N+](=O)[O-])C(C#N)C#N (stereo not given)	119	106	102	104	102
CC(Oc1ccc(Cl)cc1Cl)C(=O)NC1=NN(c2ccccc2)C(=O)C1 (stereo not given)	102	157*	87	86	75
CCOC(=O)CNc1nc(C#N)nc(N2CCOCC2)n1	192*[may fluoresce violet]	89	?	?	45*[may fluoresce violet]
Cc1cccc(NC(=O)CSCC(=O)N2CCN(C(=O)c3ccco3)CC2)c1	111	113	109	111	106
COc1cccc(C(=O)NCC(=O)N2CCC(C)CC2)c1	184*[may fluoresce violet]	95	?	22	45*[may fluoresce violet]
CCOC(=O)[C@@H]1[C@H]2COc3ccccc3[C@@H]2N2C(=O)N(c3cccc(C)c3)C(=O)[C@]12C	92	108	75	87	100
COc1ccc(S(=O)(=O)N(CC(=O)NCc2ccco2)c2ccc(C)cc2)cc1OC	110	100	111	100	100
O=C(NCCCN1CCOCC1)c1cccc(S(=O)(=O)N2CCOCC2)c1	+[may fluoresce green]	+[may fluoresce green]	+[may fluoresce green]	+[may fluoresce green]	i
COC(=O)c1sc(N)c(C(=O)OC)c1COC(=O)C12CC3CC(CC(O)(C3)C1)C2	249*[may fluoresce violet]	78	?	12	68
CCN(CC)c1ccc2cc(-c3nc4ccccc4n3C)c(=O)oc2c1	100	108	88	93	97
CC(=O)Nc1ccc(NC(=O)Cc2sc(C)nc2-c2ccc(C)cc2)cc1	100	99	100	109	102
N=C1SCC(=O)N1c1ccccc1Cl	105	91	98	94	105
CC(=O)N/N=C/c1cc(C(C)C)cc(/C=N/NC(C)=O)c1O	195*[may fluoresce violet]	181*[may fluoresce violet]	?	49	113
Cc1cccn2c(=O)c3cc(C(=O)NCCN4CCOCC4)c(=N)n(CCCN4CCOCC4)c3nc12	224*[may fluoresce violet]	87	?	14	60
CC1C2(C)OCC(C#N)(C(=N)O2)C1(C#N)C#N (stereo not given)	245*[may fluoresce violet]	82	?	?	52
CC(=O)c1cc(C(=O)Nc2ccc(C(=O)O)cc2)oc1C	545*[may fluoresce violet]	111	?	.	50*[may fluoresce violet]
CC1(C)OC(c2ccccc2)=C/C(=C\C=N\NC(=O)c2ccncc2)O1	98	.	.	.	97
O=[N+]([O-])c1ccc(N2CCC(O)CC2)nc1	98	92	98	100	102
Cc1ccccc1CNS(=O)(=O)c1c(C)[nH]c(C)c1C(=O)N1CCCCC1	105	99	106	106	100
CC1(C)CC(=O)c2sc(N3CCCCC3)nc2C1	218*[may fluoresce violet]	101	?	53	71
O=c1c2c(-c3cccs3)csc2ncn1/N=C/c1ccccn1	91	156*	83	100	82
O=C(CCCC(=O)OCC(F)(F)C(F)F)Nc1ccc(NC(=O)CCCC(=O)OCC(F)(F)C(F)F)cc1	101	97	101	106	100
O=C(NC(=S)NNC(=O)c1ccccc1O)c1cccs1	100	91	91	96	110
